mHTT-CaM PPI inh = inhibitors of human mutant huntingtin-calmodulin interaction; P42858; AlphaScreen His-mHTT/GST-CaM binding, luminescence; inhibition, % at 15 µM; actives 3.6% (n = 190,000); AID 1671202;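 note: 0% = both proteins with DMSO and 100% = one protein alone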
Pf apPOL inh = Pf-apPOL DNA polymerase inhibition | AID 1794808 | Recombinant Pf-apPOL, molecular beacon fluorescence, 1.5 h | actives 0.25% (n = 210,000) | inhibition, % at 10 µM
* = called active by the depositor; x = no result given; + = active, no number; ! = a repeat was not active. The entries come from a sample that favours hits as a whole. Cut-off read from the data, not from the text of the source: active = inhibition above about 50%; inactive = the rest.

SMILES | mHTT-CaM PPI inh | Pf apPOL inh
CC1CCN(C(=O)CSc2cn(Cc3ccc(Cl)cc3)c3ccccc23)CC1 | 91* | -4
Cc1ccc(CCNS(=O)(=O)c2ccc3[nH]c4c(c3c2)CCCC4)cc1 | 85* | 0
CC(=O)Nc1nnc(SCC(=O)Nc2ccc(F)cc2)s1 | 0 | 1
O=C(Cc1cccc(F)c1)N1CCCC(c2ccnc(Nc3ccccc3)n2)C1 (stereo unspecified) | 90* | 0
C=C(C)COc1ccc2c(c1)OC(=Cc1ccncc1)C2=O | 26 | -6
O=[N+]([O-])c1cccc(-c2csc(=Nc3ccccc3)n2-c2ccccc2)c1 | x | -10
Cc1cccc(N2CCN(C(=O)c3ccc4c(=O)n5c(nc4c3)SCC5)CC2)c1C | 2 | -8
Cn1c(-c2cccs2)nn(CCNS(=O)(=O)C=Cc2ccccc2)c1=O | -6 | -9
Cc1ccc(S(=O)(=O)Nc2cccc(C(=O)O)c2)c(C)c1C | -4 | -1
COc1ccc(Cl)cc1NC(=O)c1c(NCc2cccs2)sc2c1CCC2 | 26 | -15
COc1ccc(C(Nc2ccccn2)c2ccc3ccc(C)nc3c2O)cc1C (stereo unspecified) | 81* | -6
NC(=O)c1ccccc1N=Cc1ccc([N+](=O)[O-])o1 | 4 | 1
CCC(=O)Nc1nc2ccccc2n1C | -7 | 0
CCOc1ccc(NC(=O)COc2ccccc2)c([N+](=O)[O-])c1 | 23 | -4
OC1CCCN(c2ncccn2)C1 (stereo unspecified) | 0 | 4
COc1ccc(-c2cc(N3CCN(S(=O)(=O)c4ccccc4Cl)CC3)ncn2)cc1 | -1 | -6
Cc1ccc(-n2nc3c(c2NC(=O)C2CCCCC2)CS(=O)(=O)C3)cc1 | 4 | -6
Cc1cc(NC(=O)CSc2nnc(C3COc4ccccc4O3)o2)no1 (stereo unspecified) | 72* | 5
COc1ccc(Br)cc1C1Nc2ccc(F)cc2C2C=CCC21 (stereo unspecified) | 73* | -2
COc1cc(/C=C/c2nc3ccccc3c(=O)n2-c2ccccc2[N+](=O)[O-])ccc1O | 50* | 5
COc1cccc(CNC(=S)O[C@H]2CCC23CCC(c2ccccc2)CC3)c1 (stereo partly specified) | -34 | -6
O=C(c1cccc(Cl)c1)N1CCC(C(=O)N2CCN(Cc3ccccc3)CC2)CC1 | 10 | 0
CC(=O)NCc1csc(C2CCN(C(=O)C3CCCCC3)CC2)n1 | 2 | -2
CCN(CC)c1ccc(C=NCCN2CCOCC2)cc1 | -3 | -10
COc1cccc(NC(=O)N2C(=O)C(=O)c3cc(Br)ccc32)c1 | 73* | 28
SMILES | mHTT-CaM PPI inh | Pf apPOL inh
Cc1ccc(-c2ncccc2O)cc1 | 1 | -7
Cc1cccc(-n2ccnc2SCC(=O)Nc2cccc(C(F)(F)F)c2)c1C | 17 | -8
Cc1ccc(C)c(NCc2ccncc2)c1 | 2 | 3
COc1cc(OC)c(Nc2ncnc3c2nc2n3CCCC2)cc1Cl | -4 | -2
O=C(CNS(=O)(=O)c1ccc(Br)s1)Nc1ccc(Cl)cc1 | -6 | 6
Oc1ccc(N=Cc2ccc(Br)cc2)cc1 | 64* | -8
O=C(O)/C(=C\c1ccco1)NC(=O)c1ccc(Cl)cc1Cl | -1 | -13
CCOC(=O)N1CCN(S(=O)(=O)CCCOc2ccc3c(c2)OCO3)CC1 | -4 | 2
CCc1ccc(CCNC(=O)O[C@@H]2C[C@H]3C[C@@H]2[C@H]2CCCCN2[C@H]3C)cc1 | 14 | -14
O=C(c1ccsc1)N1CCC(Nc2ncnc3c2CCC3)CC1 | -5 | 3
Cc1ccc(N2NC(=O)/C(=C\c3ccccc3OCC#N)C2=O)cc1Cl | 78* | 2
Cc1ccc(-c2csc(/C(C#N)=C/c3ccco3)n2)cc1 | -10 | 53*
COc1cc(/C=C2/C(=O)N(c3cccc(Cl)c3)N=C2C)c([N+](=O)[O-])cc1OC | 62* | 1
c1nc2nc3c(c(NCC4CC4)n2n1)CCC3 | -3 | -5
Cc1nnc(N2C(=O)C(O)=C(C(=O)c3ccco3)C2c2ccccc2F)s1 (stereo unspecified) | 57* | -19
O=C(c1ccco1)N1CCCC(OCc2nc(-c3cnccn3)no2)C1 (stereo unspecified) | -1 | 2
COc1cccc(C2=NC(C)(C(C)C)NC(c3ccccc3O)C2)c1 (stereo unspecified) | 70* | -1
Cc1ccccc1-c1ccc(CN2C(C)C(=O)N(Cc3cn(Cc4ccco4)nn3)CCS2(=O)=O)cc1 (stereo unspecified) | 92* | -2
O=C(Cc1ccccc1)Nc1cccc(NC(=O)Cc2ccccc2)n1 | -4 | 65*
CNC(=O)c1cc2c(=O)n3cc(C)ccc3nc2n(Cc2ccco2)c1=N | 0 | 15
CCOC1=CC(=Cc2c(N)n3nc(C(C)C)sc3nc2=O)C=CC1=O | 10 | -6
CS(=O)(=O)c1ccc(Cc2nnc(NC(=O)CSc3ccc(Cl)cc3)o2)cc1 | 56* | -25
CC(C)CNC(=O)N1CCc2c(c(-c3nc(-c4cccc(F)c4)no3)nn2C)C1 | 5 | -2
c1coc(-c2nnc(Nc3nc4cc5c(cc4s3)OCO5)o2)c1 | 8 | 28
O=C(CSc1cccc2cccnc12)NC1CCCCC1 | 16 | -2
SMILES | mHTT-CaM PPI inh | Pf apPOL inh
Cc1ccc(OCc2nc(C(=O)N3CCOCC3)cs2)cc1C | -4 | -1
COc1ccc(-c2cc(C(=O)N3CCCC3c3ccccc3F)on2)cc1 (stereo unspecified) | -4 | -2
CCc1ccccc1Nc1nc(-c2ccccn2)cs1 | 99* | -2
CCN(CC)C1C(=O)Nc2ccc(Br)cc2C1c1ccccc1Cl (stereo unspecified) | 94* | 13
Cc1cccc(NC(=O)c2n[nH]c(=O)c3ccccc23)n1 | 6 | 2
COc1ccc(OCC2CN(C(=O)c3ccc(C)cc3)CCO2)cc1 (stereo unspecified) | 1 | -1
O=C(CN(c1ccc(Cl)c(C(F)(F)F)c1)S(=O)(=O)c1ccccc1)Nc1cccnc1 | 35 | 7
COc1ccccc1NC(=O)C1CC(=O)N(CCc2c[nH]c3ccc(Cl)cc23)C1 (stereo unspecified) | 41 | 0
NNc1nnc2c(n1)[nH]c1ccccc12 | 100* | -7
NC(=O)c1oc2ccccc2c1NC(=O)C12CC3CC(CC(C3)C1)C2 | 100* | 6
CC(=O)Nc1ccc(NC(=O)c2ccc(Cl)cc2Cl)cc1 | -9 | -8
COc1ccc(NC(=O)c2ncn[nH]2)cc1 | -1 | 2
Cc1ccc(NC2=C(N3CCOCC3)C(=O)c3ccccc3C2=O)cc1 | 46 | 4
N/C(=N\OC(=O)Oc1ccccc1)c1ccccn1 | + | -3
CCc1nc(C2CCCN(C(=O)CCc3c[nH]c4ccccc34)C2)n[nH]1 (stereo unspecified) | 4 | 7
NS(=O)(=O)c1ccc(C23CC4CC(CC(C4)C2)C3)cc1 | 7 | -5
CCOCCCNC(=O)c1cc(Sc2ccccc2SC)nc2ccccc12 | 10 | -23
